# “And” between values parts separate entries of the source, which are not always exact repeats. Identical values can stand only once. The source made the active and inactive calls. Cut-off read from the data, not from the text of the source, unless noted: active = inhibition above about 80%; inactive = the rest.
# How the values were obtained:
# [1] = sensitizers of A549 cells to miR-34 induction, primary screen, imaging, A549 dox-inducible miR-34, nuclei and caspase counts (AID 1347080;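 active = compounds whose cell count with miR-34 switched on is under 0.7 times the count with it off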); settings: A549 miR-34 inducible, Hoechst nuclei count, 48 h
# [2] = survival rescue of mitochondrial mutant cells in low glucose, primary screen, MELAS cybrids, Rieske KO mouse fibroblasts, CellTiter-Glo (AID 1508586;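 active = mean z-score across replicates of 1.96 or higher in either the MELAS or the Rieske mutant cell line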;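 note: z relative to plate mean and SD of compound and empty wells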)
# [3] = LFS_MB_P medulloblastoma growth inhibition, cell-based, chromothripsis tumors, cisplatin or BGB combos (AID 1671449); settings: LFS_MB_P medulloblastoma cells;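 note: cells exposed for 96 hours; 0% = vehicle DMSO and 100% = killing by high DMSO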
# [4] = HDN33 neuroblastoma growth inhibition, cell-based, chromothripsis tumors, cisplatin or BGB combos (AID 1671450); settings: HDN33 neuroblastoma cells, stronger effect = higher value;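 note: cells exposed to compound for four days; 0% = vehicle DMSO and 100% = cell killing by high DMSO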
# [5] = ICB984 medulloblastoma cell growth inhibition, synergistic combos for chromothripsis tumors, cisplatin or BGB combos (AID 1671451; call rule not given here;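 note: cells exposed for 96 hours before readout; 0% = vehicle DMSO and 100% = killing by high DMSO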); settings: ICB984 medulloblastoma cells, drug combinations, stronger effect = higher value
# [6] = LFS_MB_1R medulloblastoma cell growth inhibition, synergistic combos for chromothripsis tumors, cisplatin or BGB combos (AID 1671452); settings: LFS_MB_1R medulloblastoma cells, stronger effect = higher value;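 note: cells exposed for 96 hours before readout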
# [7] = HTB85 osteosarcoma cell growth inhibition, synergistic combos for chromothripsis tumors, BGB or cisplatin IC20 combos (AID 1671453); settings: HTB85 osteosarcoma cells, drug combinations, stronger effect = higher value;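 note: cells exposed for 96 hours before readout; 0% = vehicle DMSO and 100% = high DMSO killing control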
# [8] = CRL2098 osteosarcoma cell growth inhibition, synergistic combos for chromothripsis tumors, BGB or cisplatin IC20 combos (AID 1671454); settings: CRL2098 osteosarcoma cells, drug combinations, stronger effect = higher value;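 note: cells exposed for 96 h before readout; 0% = vehicle DMSO and 100% = killing by high DMSO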
# [9] = HD-MB03 medulloblastoma cell growth inhibition, synergistic combos for chromothripsis tumors, BGB or cisplatin IC20 combos (AID 1671455; in the data active = inhibition above about 83%;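 note: 0% = vehicle DMSO and 100% = high DMSO as cytotoxic control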); settings: HD-MB03 medulloblastoma cells, stronger effect = higher value
# [10] = UWB1.289 ovarian carcinoma cell growth inhibition, synergistic combos for chromothripsis tumors, BGB or cisplatin combos (AID 1671456); settings: UWB1.289 ovarian carcinoma cells, stronger effect = higher value;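 note: cells exposed to compound for four days; 0% = vehicle DMSO and 100% = killing by high DMSO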
# [11] = LFS_MB_2R medulloblastoma cell growth inhibition, synergistic combos for chromothripsis tumors, cisplatin combos (AID 1671457); settings: LFS_MB_2R medulloblastoma cells, stronger effect = higher value;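 note: cells exposed to compound for four days before readout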
# [12] = MDA-MB-436 breast carcinoma cell growth inhibition, synergistic combos for chromothripsis tumors, BGB or cisplatin combos (AID 1671458; call rule not given here;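 note: cells exposed for 96 hours; 0% = vehicle DMSO and 100% = killing by high DMSO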); settings: MDA-MB-436 breast carcinoma growth inhibition, drug combinations, stronger effect = higher value
# [13] = UWB1.289_BRCA1 ovarian cancer growth, cell-based, BGB or cisplatin combinations (AID 1671459); settings: UWB1.289 BRCA1 ovarian carcinoma, drug combinations, stronger effect = higher value
# [14] = human astrocyte viability loss, single and combined drugs, cytotoxicity control for chromothriptic childhood tumor combination screen, cell-based, BGB or cisplatin IC20 combos (AID 1671460); settings: Human astrocytes, drug combinations, stronger effect = higher value;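 note: cells exposed to compounds for 96 hours before viability readout; 0% = vehicle and 100% = killing control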
# [15] = growth inhibition of BT084 medulloblastoma cells, cell-based, ICGC_MB145, cisplatin and BGB IC40 combos (AID 1671461); settings: drug combinations, stronger effect = higher value;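 note: cells exposed to drugs for 96 hours; 0% = vehicle DMSO and 100% = high DMSO full killing control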
# [16] = growth inhibition of RCMB18 medulloblastoma cells, cell-based, cisplatin and BGB IC40 combos (AID 1671462); settings: stronger effect = higher value;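 note: cells exposed to compound for four days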
# [17] = growth inhibition of CRL1545 osteosarcoma cells, cell-based, cisplatin and BGB IC20 combos (AID 1671464); settings: stronger effect = higher value;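 note: cells exposed to compound for 96 hours before readout; 0% = vehicle DMSO and 100% = high DMSO killing control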
# [18] = stronger effect = lower value, cell number ratio, induced over uninduced
# [19] = measured here: relative caspase fold change +Dox/-Dox
# [20] = measured here: total cells with miR-34 induction, stronger effect = lower value
# [21] = measured here: total cells without miR-34 induction
# [22] = MELAS cybrid survival, CellTiter-Glo 48 h, stronger effect = higher value
# [23] = Rieske KO mouse fibroblast survival, CellTiter-Glo 72 h
# [24] = measured here: combination with BGB IC40, at 0.05 µM
# [25] = measured here: with BGB IC20 combination, at 0.5 µM
# [26] = measured here: with cisplatin IC20 combination, at 0.5 µM
# [27] = measured here: combination with cisplatin, at 0.5 µM
# [28] = measured here: combination with cisplatin, at 5 µM
structure (smiles),measurement,setting,value
Nc1ccn(C2OC(CO)C(O)C2(F)F)c(=O)n1 (stereo not given),fold change,[1]; [18],1.02 (inactive)
same,fold change,[1]; [19],0.857
same,cell count,[1]; [20],1840
same,cell count,[1]; [21],1810
same,z-score,[2]; [22],2.35 (active)
same,z-score,[2]; [23],-0.225
same,inhibition,"[3]; at 0.5 µM, stronger effect = higher value",12.8% (inactive) and -24.1% (inactive) and -14.5% (inactive)
same,inhibition,"[3]; measured here: combination with BGB IC20, at 0.005 µM",-8.46% and 7.63% and 14%
same,inhibition,"[3]; measured here: combination with BGB IC40, at 0.005 µM",-8.25% and -29.3% and -2.14%
same,inhibition,[3]; [24],-22.1% and -15.3% and -25.2%
same,inhibition,"[3]; measured here: combination with cisplatin, at 0.5 µM, stronger effect = higher value",91.7% and -25.4% and 35.7%
same,inhibition,"[3]; measured here: combination with cisplatin, at 5 µM, stronger effect = higher value",65.8% and 67.6% and 88%
same,inhibition,"[4]; BGB combo, at 5 µM",86.4% and 89.9% and 88.8%
same,inhibition,[4]; at 0.5 µM,87.6% (active) and 87.3% (active) and 83.2% (active)
same,inhibition,"[4]; cisplatin combo, at 5 µM",81.7% and 86.5% and 82.8%
same,inhibition,[4]; [25],88.2% and 89.8% and 84.6%
same,inhibition,[4]; [26],86.2% and 82.4% and 79.7%
same,inhibition,"[4]; single agent, at 5 µM",88.8% and 90% and 87.7%
same,inhibition,"[5]; BGB IC20 combo, at 0.005 µM",-3.49% and -7.36% and -23.1%
same,inhibition,"[5]; BGB IC40 combo, at 0.005 µM",-5.04% and 4.53% and 16%
same,inhibition,"[5]; BGB IC40 combo, at 0.05 µM",26% and 33.4% and 30.2%
same,inhibition,[5]; at 0.5 µM,-22.9% (inactive) and -37.1% (inactive) and -18.5% (inactive)
same,inhibition,"[5]; cisplatin combo, at 0.05 µM",26% and 30.8% and 27.7%
same,inhibition,"[5]; cisplatin combo, at 0.5 µM",-43.1% and -45% and -7.88%
same,inhibition,"[5]; cisplatin combo, at 5 µM",-24% and -19.7% and -23.1%
same,inhibition,"[5]; measured here: 5 uM single agent, at 5 µM",-32.2% and -6.79% and -21%
same,inhibition,[6]; at 0.5 µM,-17.1% (inactive) and -7.38% (inactive) and 7.19% (inactive)
same,inhibition,[6]; [24],-7.29% and 0.139% and -43.6%
same,inhibition,[6]; [27],49.7% and 24.2% and 32.2%
same,inhibition,[6]; [28],66.7% and 77.2% and 68.3%
same,inhibition,[7]; at 0.5 µM,86.6% (active) and 90.3% (active) and 89.1% (active)
same,inhibition,"[7]; measured here: with BGB IC20, at 0.5 µM",76.2% and 85.7% and 83.4%
same,inhibition,"[7]; measured here: with BGB IC20, at 5 µM",72.1% and 73.5% and 75.1%
same,inhibition,"[7]; measured here: with cisplatin IC20, at 0.5 µM",91.2% and 91.9% and 89.4%
same,inhibition,"[7]; measured here: with cisplatin IC20, at 5 µM",90.4% and 93.2% and 92.8%
same,inhibition,"[7]; single agent, at 5 µM",92.2% and 93.6% and 92.8%
same,inhibition,[8]; at 0.5 µM,68.5% (inactive) and 65.4% (inactive) and 40.8% (inactive)
same,inhibition,"[8]; measured here: combination with BGB at IC20, at 0.5 µM",53% and 49.8% and 5.09%
same,inhibition,"[8]; measured here: combination with cisplatin at IC20, at 0.5 µM",70.5% and 84.6% and 51.6%
same,inhibition,[9]; at 0.5 µM,92.5% (active) and 91.3% (active)
same,inhibition,"[9]; measured here: combo with BGB at IC20, at 0.5 µM",87.4% and 87.6% and 86.6%
same,inhibition,"[9]; measured here: combo with cisplatin at IC20, at 0.5 µM",96.8% and 96.7% and 96%
same,inhibition,[10]; at 0.5 µM,36.9% (inactive) and 40.6% (inactive) and 36.4% (inactive)
same,inhibition,"[10]; measured here: inhibition with BGB combination, at 0.05 µM",-8.95% and 6.66% and -8.78%
same,inhibition,"[10]; measured here: inhibition with cisplatin combination, at 0.05 µM",34.8% and 31% and 33.4%
same,inhibition,[11]; at 0.5 µM,-9.87% (inactive) and -8.63% (inactive) and -0.27% (inactive)
same,inhibition,[11]; [27],22.8% and 20.6% and 41.7%
same,inhibition,[11]; [28],40.3% and 52.4% and 57.5%
same,inhibition,[12]; at 0.5 µM,67.3% (inactive) and 69.9% (inactive) and 70.3% (inactive)
same,inhibition,"[12]; measured here: BGB combination, at 0.5 µM",56.1% and 61.1% and 59%
same,inhibition,"[12]; measured here: BGB combination, at 5 µM",58% and 56% and 66.5%
same,inhibition,"[12]; measured here: cisplatin combination, at 0.5 µM",71.9% and 76.1% and 74.4%
same,inhibition,"[12]; measured here: cisplatin combination, at 5 µM",77.8% and 78.1% and 78.7%
same,inhibition,"[13]; BGB combination, concentration series, at 5 µM",71.1% and 55.2% and 80.4%
same,inhibition,[13]; at 0.5 µM,43.5% (inactive) and 49.4% (inactive) and 43.9% (inactive)
same,inhibition,"[13]; cisplatin combination, concentration series, at 5 µM",101% and 97.9% and 125%
same,inhibition,[14]; at 0.5 µM,70% (inactive) and 73.6% (inactive) and 72.6% (inactive)
same,inhibition,"[14]; measured here: combo with BGB IC20, at 0.5 µM",71.3% and 72.2% and 72.3%
same,inhibition,"[14]; measured here: combo with cisplatin IC20, at 0.5 µM",58.6% and 65% and 62%
same,inhibition,[15]; at 0.5 µM,-11% (inactive) and -2.39% (inactive) and 3.77% (inactive)
same,inhibition,"[15]; cisplatin combination, at 0.5 µM",30.6% and 26.6% and 14.1%
same,inhibition,"[15]; cisplatin combination, at 5 µM",52.1% and 55.8% and 69.2%
same,inhibition,"[15]; measured here: BGB IC40 combination 0.05 uM, at 0.05 µM",-18.1% and -16.5% and -27.6%
same,inhibition,"[15]; single agent, at 5 µM",11.1% and 16.6% and 14.7%
same,inhibition,[16]; at 0.5 µM,5.91% (inactive) and 3.99% (inactive) and 14.1% (inactive)
same,inhibition,"[16]; cisplatin combo, at 5 µM",85.9% and 82.9%
same,inhibition,"[16]; measured here: BGB IC40 combination, at 0.05 µM",-10.4% and -39% and -30%
same,inhibition,[16]; [27],68.2% and 64.5% and 57.4%
same,inhibition,"[16]; single agent, at 5 µM",10.1% and 16.5% and 18.8%
same,inhibition,[17]; at 0.5 µM,65.3% (inactive) and 70.4% (inactive) and 61.5% (inactive)
same,inhibition,[17]; [25],73.4% and 66.6% and 67.9%
same,inhibition,[17]; [26],61.3% and 72.3% and 57.7%
same,inhibition,"[17]; single agent, at 0.05 µM",71.8% and 61.1% and 53.4%
same,inhibition,"[17]; single agent, at 5 µM",87.7% and 91.1% and 81.7%
O=C1OC(C(O)CO)C(O)=C1O (stereo not given),fold change,[1]; [18],1.03 (inactive)
same,fold change,[1]; [19],1.05
same,cell count,[1]; [20],8100
same,cell count,[1]; [21],7850
same,z-score,[2]; [22],0.0982 (inactive)
same,z-score,[2]; [23],-0.298
